# Values joined by “and” are separate entries in the source; they are usually repeats but may differ in a detail not shown here. Equal entries are not always repeated. Results filed as inconclusive are left out. Entries that show only a call come without a potency. More than one record can exist for a structure, and the calls need not agree. Active and inactive are the calls of the source. Unless noted, the call rests on the fitted dose curve; in most records, active means well fitted curve in the direction sought with a large enough effect in the repeat runs; inconclusive means weak or mixed curves; inactive means no such curve, though single readings can be large; an effect the other way counts as inactive or inconclusive.
# Columns and labels:
# [1] = qHTS assay to identify small molecule antagonists of the glucocorticoid receptor (GR) signaling pathway - cell viability counter screen (AID 720693); further: nearly all actives have a fitted effect of over 55% in size; further: potency means the concentration at half of the fitted maximal effect
# [2] = qHTS assay for identifying genotoxic compounds that show differential cytotoxicity against isogenic chicken DT40 cell lines with known DNA damage response pathways - Rad54/Ku70 mutant cell line (AID 743015); further: nearly all actives have a fitted effect of over 60% in size; further: potency means the concentration at half of the fitted maximal effect
# [3] = qHTS assay to identify small molecule antagonists of the androgen receptor (AR) signaling pathway - cell viability counter screen (AID 743033; further: nearly all actives have a fitted effect of over 45% in size; further: potency means the concentration at half of the fitted maximal effect)
# [4] = qHTS assay to identify small molecule antagonists of the androgen receptor (AR) signaling pathway using the MDA cell line - cell viability counter screen (AID 743041; further: nearly all actives have a fitted effect of over 45% in size; further: potency means the concentration at half of the fitted maximal effect)
# How it was run: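 Cytotoxicity counter screen: MDA-kb2 AR-luc cells, compound + R1881, 16 h, 37C, 0% CO2; CellTiter-Fluor added at 15.5 h, fluorescence read after 30 min.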
# [5] = qHTS assay to identify small molecule antagonists of the thyroid receptor (TR) signaling pathway - cell viability counter screen (AID 743064); further: nearly all actives have a fitted effect of over 50% in size; further: potency means the concentration at half of the fitted maximal effect
# How it was run: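 In-well cytotoxicity read by CellTiter-Fluor (30 min, 37 C) following 23.5 h exposure of GH3 cells bearing a TRE-luciferase sensor. Compounds were added alongside 1 nM (final) T3 to drive TR transactivation.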
# [6] = qHTS assay for identifying genotoxic compounds that show differential cytotoxicity against isogenic chicken DT40 cell lines with known DNA damage response pathways - Rev3 mutant cell line (AID 743014); further: nearly all actives have a fitted effect of over 55% in size; further: potency means the concentration at half of the fitted maximal effect
# [7] = target: Androgen receptor (Homo sapiens) (UniProt P10275); assay: qHTS assay to identify small molecule agonists of the androgen receptor (AR) signaling pathway (AID 743036; active means well fitted activation curve with a large enough effect in the signal ratio in the repeat runs, with a control signal flat, not every such curve was filed as active; the % refers to the signal ratio)
# Chain of Androgen receptor (Homo sapiens) (P10275 whole entry, looked up): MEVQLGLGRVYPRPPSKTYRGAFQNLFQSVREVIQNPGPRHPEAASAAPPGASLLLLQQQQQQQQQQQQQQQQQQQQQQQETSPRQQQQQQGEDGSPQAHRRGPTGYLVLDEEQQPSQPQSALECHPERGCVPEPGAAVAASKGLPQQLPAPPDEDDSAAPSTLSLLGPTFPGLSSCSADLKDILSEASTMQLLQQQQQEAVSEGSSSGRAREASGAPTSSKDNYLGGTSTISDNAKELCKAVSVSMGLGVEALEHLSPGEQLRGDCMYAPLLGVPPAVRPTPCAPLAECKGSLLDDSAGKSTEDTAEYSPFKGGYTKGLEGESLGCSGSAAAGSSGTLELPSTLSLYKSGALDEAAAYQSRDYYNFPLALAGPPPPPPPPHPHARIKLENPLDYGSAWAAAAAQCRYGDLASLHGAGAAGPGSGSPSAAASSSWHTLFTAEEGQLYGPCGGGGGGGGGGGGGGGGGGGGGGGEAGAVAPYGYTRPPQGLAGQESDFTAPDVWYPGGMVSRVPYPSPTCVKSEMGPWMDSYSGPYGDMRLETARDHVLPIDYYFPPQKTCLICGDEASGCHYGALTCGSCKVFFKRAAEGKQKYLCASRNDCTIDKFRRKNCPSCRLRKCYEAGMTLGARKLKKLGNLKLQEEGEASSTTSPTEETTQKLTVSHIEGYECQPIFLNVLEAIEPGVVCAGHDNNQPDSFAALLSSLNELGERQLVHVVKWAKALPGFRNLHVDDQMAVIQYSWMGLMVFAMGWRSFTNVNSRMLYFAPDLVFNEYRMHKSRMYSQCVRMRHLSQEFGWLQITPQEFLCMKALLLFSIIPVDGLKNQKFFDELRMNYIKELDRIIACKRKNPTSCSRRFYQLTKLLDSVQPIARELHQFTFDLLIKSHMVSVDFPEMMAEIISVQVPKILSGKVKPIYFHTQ
# How it was run: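 Activation was read as beta-lactamase FRET signal from LiveBLAzer B/G substrate, added for 2 h at room temperature. Before that, GeneBLAzer AR-UAS-bla GripTite (HEK293) cells had 16 h compound exposure at 37C.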
# [8] = target: Androgen receptor (Homo sapiens) (UniProt P10275); assay: qHTS assay to identify small molecule agonists of the androgen receptor (AR) signaling pathway using the MDA cell line (AID 743040; further: nearly all actives have a fitted effect of over 20% in size)
# How it was run: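 Luciferase read-out, ONE-Glo, 30 min RT. Cells: MDA-kb2 AR-luc, MMTV promoter with AR and GR response elements. Compound exposure 16 h, 37C, 0% CO2, after 5 h pre-incubation. qHTS agonist mode.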
# [9] = target: Androgen receptor (Homo sapiens) (UniProt P10275); assay: qHTS assay to identify small molecule antagonists of the androgen receptor (AR) signaling pathway using the MDA cell line (AID 743042; further: nearly all actives have a fitted effect of over 55% in size; further: potency means the concentration at half of the fitted maximal effect)
# How it was run: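 MDA-kb2 breast carcinoma cells carrying MMTV-luciferase (AR/GR responsive) were co-treated with compounds and the agonist R1881 for 16 h at 37C. Inhibition read as ONE-Glo luminescence; CellTiter-Fluor fluorescence measured in parallel for cytotoxicity.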
# [10] = qHTS assay for identifying genotoxic compounds that show differential cytotoxicity against isogenic chicken DT40 cell lines with known DNA damage response pathways - wild type cell line (AID 743012); further: nearly all actives have a fitted effect of over 60% in size; further: potency means the concentration at half of the fitted maximal effect
# How it was run: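 Endpoint: CellTiter-Glo luminescence, 30 min RT. Cells: wild type DT40, 300/well. Exposure: compounds in DMSO, 40 h, 37 C/5% CO2, after ~0.5 h pre-incubation.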
smiles,measurement,setting,value
Cc1ccc(-c2ccccc2)cc1,Potency,[1],inactive
same,Potency,[2],inactive
same,Potency,[3],inactive
same,Potency,[4],inactive
same,Potency,[5],inactive
O=C(O)c1cc(=O)c2ccccc2o1,Potency,[1],inactive
same,Potency,[6],inactive
same,Potency,[3],inactive
same,Potency,[4],inactive
same,Potency,[5],inactive
O=S(=O)(O)c1ccccc1/C=C/c1ccc(-c2ccc(/C=C/c3ccccc3S(=O)(=O)O)cc2)cc1,Potency,[1],inactive
same,Potency,[2],inactive
same,Potency,[3],inactive
same,Potency,[4],inactive
CCC(=O)C(=O)CC,Potency,[1],inactive
same,Potency,[6],28.5 µM (active)
same,Potency,[3],inactive
same,Potency,[4],inactive
CCC(C)[O-].CCC(C)[O-].CCOC(=O)/C=C(/C)[O-].[Al+3],Potency,[1],inactive
same,Potency,[6],inactive
same,Potency,[3],inactive
same,Potency,[4],inactive
same,Potency,[5],inactive
CCO[Si](OCC)(OCC)OCC,Potency,[1],inactive
same,Potency,[6],inactive
same,Potency,[3],inactive
same,Potency,[4],inactive
same,Potency,[5],inactive
CC(N=C(NC#N)Nc1ccncc1)C(C)(C)C (configuration not stated),Potency,[1],inactive
same,Potency,[6],inactive
same,Potency,[3],inactive
same,Potency,[5],inactive
Cc1cc(-c2ccc(N=Nc3cc(S(=O)(=O)O)c4ccccc4c3N)c(C)c2)ccc1N=Nc1cc(S(=O)(=O)O)c2ccccc2c1N,Potency,[1],inactive
same,Potency,[2],0.346 µM (active)
O=C(O)CN(CCN(CC(=O)O)CC(=O)O)CC(=O)O,Potency,[1],inactive
same,"activity, negative = cytotoxicity",[6],5.28% [at 3.82 µM] (inactive)
same,Potency,[3],inactive
same,Potency,[4],inactive
COCCOc1cc2cc(C(=O)NC3CCN(C(C)C)CC3)n(CC(=O)Nc3ccc(Cl)cn3)c2cn1,Potency,[1],inactive
same,Potency,[6],inactive
same,Potency,[3],inactive
same,Potency,[4],inactive
same,Potency,[5],60.4 µM (active)
CCCCC(CC)CN1CN(CC(CC)CCCC)CC(C)(N)C1 (configuration not stated),Potency,[1],inactive
same,Potency,[6],12.7 µM (active)
same,Potency,[3],inactive
same,Potency,[7],inactive
same,outcome,[8],inactive
same,Potency,[4],inactive
same,Potency,[9],inactive
CCCCCC(C)OC(=O)COc1ccc(Cl)c2cccnc12 (configuration not stated),Potency,[1],inactive
same,Potency,[6],inactive
same,Potency,[4],inactive
Cc1cc(-n2nc3ccc(Cl)cc3n2)c(O)c(C(C)(C)C)c1,Potency,[1],inactive
same,Potency,[6],inactive
same,Potency,[3],inactive
CC(C)(C)c1csc(-c2cc3cc(OCc4ccccc4CC(=O)O)ccc3o2)n1,Potency,[1],49 µM (active)
same,Potency,[2],61.1 µM (active)
Clc1nnc(Cl)c2ccccc12,Potency,[1],inactive
same,Potency,[2],inactive
same,Potency,[3],inactive
same,Potency,[4],inactive
same,Potency,[5],inactive
CCCCCCCCCCCC(=O)OCC(C)OC(=O)CCCCC(=O)O (configuration not stated),Potency,[1],inactive
same,Potency,[6],inactive
same,Potency,[3],inactive
same,Potency,[4],inactive
C=C(C)c1cccc(C(=C)C)c1,Potency,[1],inactive
same,Potency,[6],inactive
same,Potency,[3],inactive
same,Potency,[4],inactive
same,Potency,[5],inactive
Cc1c(C)c([N+](=O)[O-])c(C(C)(C)C)c([N+](=O)[O-])c1C,Potency,[1],inactive
same,Potency,[3],inactive
same,Potency,[4],inactive
CC(C)(C)C1CCC(=O)CC1,Potency,[1],inactive
same,Potency,[3],inactive
same,Potency,[4],inactive
same,Potency,[5],inactive
CC(C)Cn1cnc2c(N)nc3ccccc3c21,Potency,[1],inactive
same,Potency,[3],inactive
same,Potency,[7],inactive
same,outcome,[8],inactive
same,Potency,[4],inactive
same,Potency,[9],inactive
same,Potency,[5],inactive
Oc1ccccc1O,Potency,[10],24.6 µM (active) and 30.6 µM (active)
same,Potency,[6],19.6 µM (active) and 54.5 µM (active)
same,Potency,[2],12.3 µM (active) and 27.3 µM (active)
same,Potency,[3],inactive
same,Potency,[4],inactive
same,Potency,[5],17.4 µM (active) and 15.4 µM (active)
CC1=Nc2ccccc2C1(C)C,Potency,[1],inactive
same,Potency,[3],inactive
same,Potency,[4],inactive
same,Potency,[5],inactive
CCN(CC)c1ccc2c(-c3ccc(S(=O)(=O)O)cc3S(=O)(=O)[O-])c3ccc(=[N+](CC)CC)cc-3oc2c1,Potency,[1],inactive
same,Potency,[7],inactive
same,outcome,[8],inactive
same,Potency,[4],11.2 µM (active)
CCCCCC/C=C\CCCCCCCC(=O)O,Potency,[6],inactive
same,Potency,[2],inactive
same,Potency,[3],inactive
same,Potency,[4],inactive
C=Cc1ccccc1C=C,Potency,[1],inactive
same,Potency,[3],inactive
same,Potency,[4],inactive
same,Potency,[5],inactive
CCN(CC)C(=O)c1cc(S(=O)(=O)Cc2ccccc2)c(N2CCC(c3ccccc3)CC2)cc1N(CC)CCN(C)C,Potency,[10],5.96 µM (active) and 17 µM (active)
same,Potency,[2],10.6 µM (active) and 17 µM (active)
same,Potency,[3],15.3 µM (active)
same,Potency,[5],3.35 µM (active) and 4.28 µM (active)
CC(C)=CCC1=C(O)c2ccccc2C(=O)C1=O,Potency,[6],48.3 µM (active)
same,Potency,[2],60.8 µM (active)
same,outcome,[8],inactive
same,Potency,[9],inactive
CCc1oc2ccccc2c1C(=O)c1cc(I)c(O)c(I)c1,Potency,[6],33.5 µM (active)
same,Potency,[3],inactive
same,Potency,[5],29.8 µM (active)
C=CC(=O)Nc1cc2c(Nc3ccc(F)c(Cl)c3)ncnc2cc1OCCCN1CCOCC1,Potency,[6],8.41 µM (active)
same,Potency,[2],5.96 µM (active)
same,Potency,[3],inactive
same,outcome,[8],inactive
same,Potency,[5],5.31 µM (active)
c1ccc(SSc2ccccc2)cc1,Potency,[1],inactive
same,Potency,[3],inactive
same,Potency,[5],inactive
CCCNCCC,Potency,[1],inactive
same,Potency,[3],inactive
same,Potency,[4],inactive
same,Potency,[5],inactive
Cc1cccc2cccnc12,Potency,[10],inactive
same,Potency,[6],inactive
same,Potency,[3],inactive
same,Potency,[4],inactive
same,Potency,[5],inactive
CCCCN(CCCC)CC(O)c1cc(Cl)cc2c1-c1ccc(Cl)cc1/C2=C/c1ccc(Cl)cc1 (configuration not stated),Potency,[1],inactive
same,Potency,[3],inactive
CCC(CC)(CC(=O)Nc1cccc(/C=C/c2nc(C3CCC3)cs2)c1)C(=O)O,Potency,[1],inactive
same,Potency,[3],inactive
same,Potency,[4],inactive
same,Potency,[5],inactive
CCCC[P+](C)(CCCC)CCCC,Potency,[1],inactive
same,Potency,[3],inactive
same,Potency,[4],inactive
same,Potency,[5],inactive
S=c1nccc[nH]1,Potency,[1],inactive
same,Potency,[3],inactive
same,Potency,[4],inactive
COc1cc(S(=O)(=O)O)c(C)cc1N=Nc1c(O)ccc2cc(S(=O)(=O)O)ccc12,Potency,[1],inactive
same,Potency,[3],inactive
same,Potency,[5],30.6 µM (active)
COC(=O)C1=C(C)NC(C)=C(C(=O)OCCN2CCN(C(c3ccccc3)c3ccccc3)CC2)C1c1cccc([N+](=O)[O-])c1 (configuration not stated),Potency,[10],5.31 µM (active)
same,Potency,[6],8.41 µM (active)
same,Potency,[2],6.68 µM (active)
same,Potency,[5],8.41 µM (active)
O=C1c2ccccc2C(=O)N1SC1CCCCC1,Potency,[10],15.3 µM (active) and 5.45 µM (active)
same,Potency,[6],6.85 µM (active) and 5.45 µM (active)
same,Potency,[3],38.9 µM (active) and 49 µM (active)
Sc1nc2ccccc2s1,Potency,[1],inactive
same,Potency,[4],inactive
same,Potency,[5],inactive
O=c1c(O)c(-c2ccc(O)cc2O)oc2cc(O)cc(O)c12,Potency,[1],inactive
same,Potency,[3],inactive
same,Potency,[4],inactive
same,Potency,[5],inactive
COC(=O)Nc1nc2ccc(C(=O)c3ccccc3)cc2[nH]1,Potency,[10],0.285 µM (active)
same,Potency,[2],0.403 µM (active)
same,Potency,[3],inactive
same,outcome,[8],inactive
same,Potency,[4],inactive
same,Potency,[9],inactive
Cc1cc(C(C#N)c2ccc(Cl)cc2)c(Cl)cc1NC(=O)c1cc(I)cc(I)c1O (configuration not stated),Potency,[10],26.6 µM (active)
same,Potency,[2],26.6 µM (active)
same,Potency,[3],inactive
same,Potency,[5],23.7 µM (active)
CN1CCN2c3ccccc3Cc3ccccc3C2C1 (configuration not stated),Potency,[10],13.3 µM (active)
same,Potency,[6],26.6 µM (active)
same,Potency,[2],21.1 µM (active)
same,Potency,[3],inactive
same,outcome,[8],inactive
same,Potency,[5],26.6 µM (active)
Cc1cccc(C(=O)O)c1O,Potency,[6],inactive
same,Potency,[2],inactive
same,Potency,[3],inactive
same,Potency,[4],inactive
same,Potency,[5],inactive
Cc1c2ccccc2c(C)c2c1ccc1ccccc12,Potency,[6],15.2 µM (active) and 2.73 µM (active)
same,Potency,[2],21.5 µM (active) and 4.33 µM (active)
same,Potency,[3],48.5 µM (active) and 24.5 µM (active)
same,outcome,[8],inactive
same,Potency,[9],inactive and 30.6 µM (active)
same,Potency,[5],27 µM (active) and 13.7 µM (active)
Cc1cc(C)c(/C=C2\C(=O)Nc3ccccc32)[nH]1,Potency,[10],inactive
same,Potency,[3],inactive
same,outcome,[8],inactive
same,Potency,[4],inactive
same,Potency,[9],inactive
Oc1cc(Cl)cc(Cl)c1Cl,Potency,[3],50.2 µM (active)
CC[N+](CC)(CC)CCOc1ccc(/C=C/c2ccccc2)cc1,Potency,[6],750 nM (active) and 668 nM (active)
same,Potency,[3],inactive
same,Potency,[4],29.8 µM (active)
same,Potency,[5],inactive
C=CCCC(=O)/C=C/C1C(C)=CCCC1(C)C (configuration not stated),Potency,[1],inactive
same,Potency,[3],inactive
COC1=C(OC)C(=O)C(CCCCCCCCCCO)=C(C)C1=O,Potency,[10],8.41 µM (active)
same,Potency,[6],13.3 µM (active)
same,Potency,[2],10.6 µM (active)
same,Potency,[3],inactive
same,outcome,[8],inactive
same,Potency,[4],inactive
same,Potency,[9],inactive
CCOC(=O)NNc1ccc(N(CC)CC(C)O)nn1 (configuration not stated),Potency,[1],inactive
same,Potency,[3],inactive
same,Potency,[4],inactive
same,Potency,[5],inactive
C=CC(=O)OCCOC(=O)C=C,Potency,[10],7.7 µM (active)
same,Potency,[2],10.9 µM (active)
same,Potency,[3],inactive
same,outcome,[8],inactive
same,Potency,[9],inactive
same,Potency,[5],61.1 µM (active)
O=[N+]([O-])c1ccc(O)cc1C(F)(F)F,Potency,[6],27.3 µM (active)
same,Potency,[2],21.7 µM (active)
same,Potency,[3],27.5 µM (active)
same,Potency,[4],61.1 µM (active)
same,Potency,[5],54.5 µM (active)
